The source made the active and inactive calls.

Assay [1] relates to Plasmodium falciparum Sir2 (PF13_0152, Sir2A). Briefly: Plasmodium falciparum Sir2A binding compounds – biochemical, small-molecule microarray, 635 nm fluorescence, primary screen (AID 1098).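 Further: score merges spot fluorescence intensity with its signal-to-noise ratio.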 As to conditions: fluorescence 635 nm, higher = more signal.
Assay [2] is described as follows: probe aDKK1 binding to arrayed compounds – biochemical, biotinylated probe, 635/667 nm fluorescence, primary screen (AID 1099).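 Further: score merges 667nm spot fluorescence with signal to noise across triplicate slides.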 To be noted: small-molecule microarray, higher = more signal.
Assay [3] is described as follows: probe aCHRDL2 binding to arrayed compounds – biochemical, biotinylated probe, 635/667 nm fluorescence, primary screen (AID 1100). As to conditions: small-molecule microarray, higher = more signal.
A short description of assay [4]: change in splice reporter luminescence, either direction, cell-based, HEK293, spliceosome inhibition project, primary screen (AID 1101).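 Further: HEK293 cells carrying a splicing-competent luciferase reporter gene; test concentration not given here.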 As to conditions: HEK293 splicing luciferase reporter, 24 h, higher = more signal, called active from +8 up or from −8 down.
Assay [5] concerns the target Fibroblast growth factor 10 (Homo sapiens) (UniProt O15520). Put plainly: compounds binding fibroblast growth factor 10 – biochemical, small-molecule microarray, 635 nm fluorescence, primary screen (AID 1102). As to conditions: FGF10 binding, fluorescence 635 nm, higher = more signal.
Assay [6] deals with glycogen synthase kinase-3 (GSK3A per assay name; protocol says GSK3B). Briefly: compounds binding glycogen synthase kinase-3 – biochemical, small-molecule microarray, 635 nm fluorescence, GSK3A, primary screen (AID 1103). Further: the record names both GSK3A and GSK3B. As to conditions: fluorescence 635 nm, higher = more signal.
For assay [7], the target named is Epidermal growth factor receptor (Homo sapiens) (UniProt P00533). Briefly: compounds binding epidermal growth factor receptor – biochemical, small-molecule microarray, 635 nm fluorescence, primary screen (AID 1104).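 Further: score merges 667 nm emission intensity with spot signal to noise over triplicate slides.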 To be noted: EGFR binding, higher = more signal.
The target in assay [8] is Follistatin-related protein 3 (Homo sapiens) (UniProt O95633). Briefly: compounds binding follistatin-related protein 3 – biochemical, small-molecule microarray, 635 nm fluorescence, primary screen (AID 1105).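 Further: score merges emission near 667 nm and signal to noise per printed spot across three slides.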 As to conditions: FSTL3 binding, higher = more signal.
Assay [9] has as its target Dickkopf-related protein 1 (Homo sapiens) (UniProt O94907). Briefly: small molecules binding DKK1 protein – biochemical, small-molecule microarray, 635 nm fluorescence scan, primary screen (AID 1106).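 Further: score merges emission near 667 nm with signal to noise over three replicate slides.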 To be noted: higher = more signal.
For assay [10], the system named is Inhibin beta A chain (activin A). Put plainly: small molecules binding activin A – biochemical, small-molecule microarray, 635 nm fluorescence scan, primary screen (AID 1107).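 Further: mouse activin A protein probed at 4.33 µg/mL on printed slides; score merges bound-protein fluorescence near 667 nm with spot signal-to-noise.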 To be noted: INHBA, higher = more signal.
Assay [11] concerns Human papillomavirus type 1a protein E7 (residues 44-93). Put plainly: small molecules binding HPV E7 44-93 – biochemical, small-molecule microarray, residues 44-93, 635 nm fluorescence, primary screen (AID 1108).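 Further: E7 fragment applied at 1 µg/mL in TBST for 1 h at 4 C; score combines spot fluorescence with its signal to noise ratio.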 To be noted: fluorescence 635 nm, higher = more signal.
The nature of assay [12]: hepatitis C replication reporter changes, two-sided – Huh7 cells, luciferase reporter, HCV replication inhibitor project, primary screen (AID 1109).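 Further: huh7 hepatoma cells harbouring a luciferase neomycin HCV replicon reporter; luciferase luminescence as measure of HCV replicon replication; test concentration not given here.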 As to conditions: Huh7 HCV replicon luciferase reporter, 48 h; higher = more signal.
The target in assay [13] is Left-right determination factor 2 (Homo sapiens) (UniProt O00292). Put plainly: small molecules binding LEFTY2 protein – biochemical, small-molecule microarray, 635 nm fluorescence scan, primary screen (AID 1110). As to conditions: higher = more signal.
Assay [14] deals with Calmodulin-1 (Homo sapiens) (UniProt P0DP23). Briefly: small molecules binding calmodulin-1 with EGTA – biochemical, small-molecule microarray, Cy5-labelled CALM1, profiling panel (AID 1111).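 Further: labelled calmodulin applied in Tris saline Tween buffer holding calcium plus EGTA and DTT.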 To be noted: Cy5-CALM1 binding fluorescence, higher = more signal.
Assay [15] shares this target. Briefly: small molecules binding Ca-loaded calmodulin-1 – biochemical, small-molecule microarray, Cy5-labelled CALM1, plus calcium, artefact control for SMM control-protein annotation, profiling panel (AID 1112).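 Further: score merges spot fluorescence with signal to noise from triplicate slides.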 As to conditions: Cy5-CALM1 binding fluorescence, higher = more signal.
The nature of assay [16]: probe aWnt5a binding to arrayed compounds – biochemical, biotinylated probe, 635/667 nm fluorescence, primary screen (AID 1113).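 Further: score merges 667 nm fluorescence intensity with signal-to-noise per printed feature.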 To be noted: small-molecule microarray, higher = more signal.
The nature of assay [17]: probe aShh binding to arrayed compounds – biochemical, biotinylated probe, 635/667 nm fluorescence, primary screen (AID 1114).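 Further: probe is biotin-labelled aShh protein from a stem cell growth factor screen; measures binding of labelled protein to compounds printed on the slide; score merges feature fluorescence at 667 nm with signal-to-noise.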 As to conditions: small-molecule microarray, higher = more signal.
Assay [18] can be described thus: probe aNog binding to arrayed compounds – biochemical, biotinylated probe, 635/667 nm fluorescence, primary screen (AID 1115).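 Further: probe is biotinylated aNog protein used at 0.15 µg/mL for 1 h at 4 C; z-score combines 667 nm fluorescence of each spot with its signal to noise.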 To be noted: small-molecule microarray, higher = more signal.
In assay [19] the target is Torsin-1A-interacting protein 1 (Homo sapiens) (UniProt Q5JTV8). Briefly: compound microarray binding of lysate hLAP1 – cell lysate, small-molecule microarray, COS7 lysate, 635/667 nm fluorescence, primary screen (AID 1116). To be noted: 635 nm fluorescence, higher = more signal.
Assay [20] deals with Alpha-bungarotoxin (Bungarus multicinctus) (UniProt P60615). Put plainly: compounds binding labelled alpha-BTX control protein – biochemical, small-molecule microarray, Alexa647 label, 635/667 nm fluorescence, artefact control for SMM control protein annotation, profiling panel (AID 1117). As to conditions: alpha-BTX-A647 binding fluorescence, higher = more signal.
Sequence of Alpha-bungarotoxin (Bungarus multicinctus) (P60615 whole entry, looked up): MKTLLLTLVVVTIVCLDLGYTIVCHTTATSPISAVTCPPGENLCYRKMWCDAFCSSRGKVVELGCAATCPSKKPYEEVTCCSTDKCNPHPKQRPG

Sequence of Left-right determination factor 2 (Homo sapiens) (O00292 whole entry, looked up): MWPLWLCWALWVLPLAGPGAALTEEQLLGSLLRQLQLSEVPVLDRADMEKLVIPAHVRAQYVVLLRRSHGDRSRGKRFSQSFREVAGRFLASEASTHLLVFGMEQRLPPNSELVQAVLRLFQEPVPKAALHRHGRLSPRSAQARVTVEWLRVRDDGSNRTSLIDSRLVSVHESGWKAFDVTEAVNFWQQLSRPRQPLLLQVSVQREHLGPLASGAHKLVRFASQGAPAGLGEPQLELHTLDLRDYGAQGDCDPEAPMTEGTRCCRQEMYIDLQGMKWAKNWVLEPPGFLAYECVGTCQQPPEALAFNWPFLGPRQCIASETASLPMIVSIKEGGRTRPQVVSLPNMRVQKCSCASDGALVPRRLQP
Sequence of Fibroblast growth factor 10 (Homo sapiens) (O15520 whole entry, looked up): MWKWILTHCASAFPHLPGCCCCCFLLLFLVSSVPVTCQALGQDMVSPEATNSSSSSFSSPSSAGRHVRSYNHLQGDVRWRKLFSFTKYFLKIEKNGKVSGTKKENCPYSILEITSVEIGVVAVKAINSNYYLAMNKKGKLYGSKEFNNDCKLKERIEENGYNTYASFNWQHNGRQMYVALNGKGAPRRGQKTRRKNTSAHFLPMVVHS
Sequence of Dickkopf-related protein 1 (Homo sapiens) (O94907 whole entry, looked up): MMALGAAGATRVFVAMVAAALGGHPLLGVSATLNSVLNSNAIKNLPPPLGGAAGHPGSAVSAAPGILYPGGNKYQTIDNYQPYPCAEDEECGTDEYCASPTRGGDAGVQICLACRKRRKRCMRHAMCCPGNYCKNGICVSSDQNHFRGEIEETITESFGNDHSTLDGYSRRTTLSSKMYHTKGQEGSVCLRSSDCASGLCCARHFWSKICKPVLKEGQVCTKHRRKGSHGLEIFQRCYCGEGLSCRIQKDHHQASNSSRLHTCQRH
Sequence of Torsin-1A-interacting protein 1 (Homo sapiens) (Q5JTV8 whole entry, looked up): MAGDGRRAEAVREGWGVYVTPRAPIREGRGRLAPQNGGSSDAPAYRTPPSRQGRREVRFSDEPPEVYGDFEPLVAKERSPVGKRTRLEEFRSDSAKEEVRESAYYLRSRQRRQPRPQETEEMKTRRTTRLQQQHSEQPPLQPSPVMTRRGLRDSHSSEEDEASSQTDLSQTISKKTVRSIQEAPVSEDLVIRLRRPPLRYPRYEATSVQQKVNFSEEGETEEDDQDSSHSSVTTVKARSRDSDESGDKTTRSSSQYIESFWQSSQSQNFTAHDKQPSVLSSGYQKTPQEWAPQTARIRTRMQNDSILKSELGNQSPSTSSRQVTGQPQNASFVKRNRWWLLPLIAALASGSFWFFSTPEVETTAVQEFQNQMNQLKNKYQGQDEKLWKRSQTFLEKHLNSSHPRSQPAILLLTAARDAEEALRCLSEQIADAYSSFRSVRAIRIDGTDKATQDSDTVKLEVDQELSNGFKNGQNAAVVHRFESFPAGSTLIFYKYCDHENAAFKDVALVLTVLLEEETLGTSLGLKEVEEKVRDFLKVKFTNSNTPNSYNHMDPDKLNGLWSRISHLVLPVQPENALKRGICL
Sequence of Epidermal growth factor receptor (Homo sapiens) (P00533 whole entry, looked up): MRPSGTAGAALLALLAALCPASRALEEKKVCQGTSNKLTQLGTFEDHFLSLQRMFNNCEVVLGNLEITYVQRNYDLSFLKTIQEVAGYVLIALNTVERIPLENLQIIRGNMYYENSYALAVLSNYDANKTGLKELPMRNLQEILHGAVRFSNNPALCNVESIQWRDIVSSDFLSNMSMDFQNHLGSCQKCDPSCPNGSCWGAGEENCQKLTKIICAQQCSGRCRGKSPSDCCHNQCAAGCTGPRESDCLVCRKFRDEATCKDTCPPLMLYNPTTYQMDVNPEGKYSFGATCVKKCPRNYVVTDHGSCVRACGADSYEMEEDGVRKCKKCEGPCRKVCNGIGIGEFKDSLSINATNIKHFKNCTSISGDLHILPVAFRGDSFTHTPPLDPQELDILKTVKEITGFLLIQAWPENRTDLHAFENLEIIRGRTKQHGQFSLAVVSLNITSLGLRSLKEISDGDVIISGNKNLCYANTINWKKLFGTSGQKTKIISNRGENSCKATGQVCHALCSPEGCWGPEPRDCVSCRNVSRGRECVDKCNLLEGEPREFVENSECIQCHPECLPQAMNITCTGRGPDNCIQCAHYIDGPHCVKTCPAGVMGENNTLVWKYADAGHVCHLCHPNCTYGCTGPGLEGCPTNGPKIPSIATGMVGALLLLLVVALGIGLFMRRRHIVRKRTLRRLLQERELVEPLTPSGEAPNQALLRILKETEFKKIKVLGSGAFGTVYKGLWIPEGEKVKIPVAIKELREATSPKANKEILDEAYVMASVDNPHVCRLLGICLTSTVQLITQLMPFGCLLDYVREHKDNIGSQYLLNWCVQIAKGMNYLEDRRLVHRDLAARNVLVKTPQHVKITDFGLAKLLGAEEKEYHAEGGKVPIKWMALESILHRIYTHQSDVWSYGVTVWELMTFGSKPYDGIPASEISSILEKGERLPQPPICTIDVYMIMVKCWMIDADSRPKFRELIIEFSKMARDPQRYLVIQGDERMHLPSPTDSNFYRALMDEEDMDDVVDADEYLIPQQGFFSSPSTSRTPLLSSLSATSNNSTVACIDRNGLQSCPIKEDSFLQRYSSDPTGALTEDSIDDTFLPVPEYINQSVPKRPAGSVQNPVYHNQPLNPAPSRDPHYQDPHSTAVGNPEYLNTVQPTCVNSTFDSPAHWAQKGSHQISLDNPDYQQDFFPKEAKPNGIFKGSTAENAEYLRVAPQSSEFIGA
Sequence of Follistatin-related protein 3 (Homo sapiens) (O95633 whole entry, looked up): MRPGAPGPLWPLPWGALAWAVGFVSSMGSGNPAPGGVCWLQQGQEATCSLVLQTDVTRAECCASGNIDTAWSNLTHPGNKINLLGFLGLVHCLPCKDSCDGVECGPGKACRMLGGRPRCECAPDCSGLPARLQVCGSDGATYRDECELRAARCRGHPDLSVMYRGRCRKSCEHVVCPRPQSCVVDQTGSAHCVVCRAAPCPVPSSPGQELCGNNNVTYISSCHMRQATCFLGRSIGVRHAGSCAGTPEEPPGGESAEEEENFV

As to `COCCOC(=O)N1C(=O)[C@@]2(c3cc(C#Cc4ccc(OC)cc4)ccc31)[C@H](c1ccc(OCCO)cc1)N1[C@H](c3ccccc3)[C@H](c3ccccc3)OC(=O)[C@H]1[C@@H]2C(=O)N1CCc2cc(OC)c(OC)cc2C1`, the composite z-score in assay [1] is 1.41; in assay [2], -0.126; in assay [3], -0.227; in assay [5], 0.812; in assay [6], 1.12; in [7], 0.463. Further, the composite z-score in assay [8] was found to be 1.3; in assay [9], 0.435; in assay [10], 0.273; in assay [11] it was 1.22; in assay [13] it was 0.493; in assay [14] it was 0.784. Besides, the composite z-score in assay [15] is 0.458; in [16], -0.203; in assay [17], -0.0824; in assay [18] it was -0.0602; in assay [19], 0.705; in assay [20] it was 0.571. Moreover, the z-score was -0.355 (inactive) in assay [4] and -0.603 in assay [12].
Take `[N-]=[N+]=Nc1ccccc1C[C@]1(C(=O)N2CCCCC2)N=C(c2ccc(OCCCO)cc2)O[C@H]1c1ccccc1N=[N+]=[N-]`: the composite z-score is 1.42 in assay [1]; 0.0941 in assay [2]; 1.18 in assay [3]; 1.4 in [5]; 0.743 in assay [6]; -0.0207 in assay [7]. The composite z-score in [8] is 0.611; in [9], -0.235; in assay [10], 1.25; in assay [11] it was 0.903; in assay [13], -0.0089; in [14], 1.46. Also, the composite z-score came to 0.605 in assay [15]; 0.2 in assay [16]; 0.294 in assay [17]; 1.87 in assay [18]; 1.21 in assay [19]; 0.703 in assay [20]. Also, the z-score in [4] is -0.103 (inactive); in [12], -2.5.
As for `CCCCCN1CC=CC23O[C@@H]4C=CCCOC(=O)C4[C@H]2C(=O)N(CCCO)[C@@H]3C1=O` (stereo not given in full), the composite z-score is 1.06 in assay [1]; -0.117 in assay [2]; -0.141 in assay [3]; -0.0549 in [5]; -0.452 in assay [6]; -0.928 in assay [7]. Also, the composite z-score was -0.344 in assay [8]; 0.0124 in assay [9]; -0.166 in assay [10]; -0.337 in assay [11]; -0.43 in assay [13]; -0.162 in assay [14]. In addition, the composite z-score is -0.591 in assay [15]; -0.198 in [16]; -0.283 in assay [17]; -0.0125 in assay [18]; -0.643 in assay [19]; -0.546 in assay [20]. Also, the z-score is -0.588 (inactive) in assay [4] and -0.726 in assay [12].
For `COC(=O)c1nc2oc1CC[C@@H](CO)NC(=O)N(C)Cc1cn(nn1)C[C@H](Cc1ccccc1)NC2=O`, the composite z-score in assay [1] was 0.68; in assay [2] it was -0.268; in [3], 0.269; in [5], 0.133; in assay [6], -0.587; in assay [7], -0.647. The composite z-score in assay [8] was -0.221; in assay [9] it was -0.4; in assay [10] it was 0.697; in [11] it was -0.205; in [13], -1.11; in assay [14] it was -0.423. Also, the composite z-score in assay [15] was 0.376; in assay [16], -0.129; in assay [17], 0.0639; in assay [18], 0.582; in assay [19], 0.481; in [20], 0.981. Further, the z-score in [4] was -0.275 (inactive); in assay [12], 1.34.
For `CCOC(=O)C[C@H]1[C@H](OC(=O)c2cc3ccccc3oc2=O)[C@@H](NC(=O)c2ccc3ccccc3c2)c2cc(OCCCO)ccc2N1C(=O)c1ccccc1`, the composite z-score is 1.38 in [1]; -0.151 in assay [2]; -0.413 in assay [3]; 1.41 in [5]; 0.939 in assay [6]; 0.348 in assay [7]. For the same molecule, the composite z-score is 0.906 in assay [8]; 0.486 in assay [9]; 0.447 in assay [10]; 1.39 in [11]; 0.129 in [13]; -0.0786 in assay [14]. For the same molecule, the composite z-score in [15] was -0.337; in assay [16], -0.12; in assay [17], 0.214; in assay [18] it was -0.0863; in assay [19] it was 0.739; in assay [20] it was 0.43. In addition, the z-score in [4] was -1.28 (inactive); in assay [12] it was -0.593.

The values are drawn from PubChem BioAssay.
